# Results from the supplement of paper PMC8728848.
# Many of the other results were omitted from the sample, so the strongest signals are more common in it than they were.
# B1: Na-CTL-1 (Necator americanus) (protein)
# chain: MQRSFLLLLVVLAGAWAVNTTIPLKLMGGFTPMKYQCVGRVSDIWADVLFLIESSDMITKSGFRQVIAFITATTKKMTIGQDEKQTRVGFITYGEEAKLIYDLDHWRSTEKLSDLVQKIPYVKSSGTNIAAAIALANKVFNSPTHRPNVPKVMVIVANGLKKGSQNPIPVATAFKDFGGIIITIEYTQYDNIQVPILKKIASEGYNIRSNDEDFSVRTLTNMLLQANCFCPDHYVPFRVNNPEFGCFVTAKIPSMWRDAAEMCRAVEEGKLVKVENEEKAAFIMKLVGPKKEAWIGLRYYGNKFQWTDGTKLNADDFNLWPEDIKELNGPHCVSMYQDQKDKKYYWRAGKCLEDMRYVCEVQPCSASNYCSEPVFMYRQKHRALLPAPPPPPN
# Columns and labels:
# Assay in all cases: glycan array binding signal (z-score within array); higher = stronger binding
# Conditions in all cases: glycan notation: IUPAC condensed, linker removed
# [1] = target: Fuc(a1-2)Gal(b1-3)GalNAc(b1-3)Gal(a1-4)Gal(b1-4)Glc
# How it was run: (§1)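 Glycan array data came from 3228 arrays in the Consortium for Functional Glycomics database, and only arrays with an available protein sequence were kept. Glycan names were put into IUPAC-condensed notation, and columns mapping to the same glycan were averaged. The binding signal is a within-array Z-score, averaged across arrays of one protein sequence run at different concentrations or buffers and across linkers. A negative Z-score can be read as non-binding.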
# [2] = target: Fuc(a1-2)Gal(b1-4)GlcNAc(b1-2)Man
# How it was run: as §1
# [3] = target: Fuc(a1-2)Gal(b1-4)GlcNAc(b1-3)[Fuc(a1-2)Gal(b1-4)GlcNAc(b1-6)]GalNAc
# How it was run: as §1
# [4] = target: Fuc(a1-2)Gal(b1-4)[Fuc(a1-3)]GlcNAc(b1-3)Gal(b1-4)[Fuc(a1-3)]GlcNAc(b1-3)Gal(b1-4)[Fuc(a1-3)]GlcNAc
# How it was run: as §1
# [5] = target: Fuc(a1-2)[Gal(a1-3)]Gal(b1-3)GalNAc
# How it was run: as §1
# [6] = target: Fuc(a1-2)[Gal(a1-3)]Gal(b1-3)GlcNAc(b1-3)GalNAc
# How it was run: as §1
# [7] = target: Fuc(a1-2)[Gal(a1-3)]Gal(b1-4)GlcNAc(b1-3)[Fuc(a1-2)[Gal(a1-3)]Gal(b1-4)GlcNAc(b1-6)]GalNAc
# How it was run: as §1
# [8] = target: Fuc(a1-2)[Gal(a1-3)]Gal(b1-4)GlcNAc(b1-6)GalNAc
# How it was run: as §1
# [9] = target: Fuc(a1-2)[GalNAc(a1-3)]Gal(b1-3)GalNAc(a1-3)[Fuc(a1-2)]Gal(b1-4)GlcNAc
# How it was run: as §1
# [10] = target: Fuc(a1-2)[GalNAc(a1-3)]Gal(b1-4)[Fuc(a1-3)]GlcNAc(b1-3)GalNAc
# How it was run: as §1
# [11] = target: Fuc(a1-4)GlcNAc
# How it was run: as §1
# [12] = target: Gal(a1-3)Gal(b1-3)GlcNAc(b1-6)GalNAc
# How it was run: as §1
# [13] = target: Gal(a1-3)Gal(b1-4)GlcNAc(b1-2)Man(a1-3)[Gal(a1-3)Gal(b1-4)GlcNAc(b1-2)Man(a1-6)]Man(b1-4)GlcNAc(b1-4)GlcNAc
# How it was run: as §1
# [14] = target: Gal(b1-2)Gal
# How it was run: as §1
# [15] = target: Gal(b1-3)GalNAc(b1-4)Gal(b1-4)Glc
# How it was run: as §1
# [16] = target: Gal(b1-3)GlcNAc(b1-2)Man
# How it was run: as §1
# [17] = target: Gal(b1-3)GlcNAc(b1-3)Gal(b1-4)GlcNAc(b1-3)Gal(b1-4)GlcNAc(b1-2)[Gal(b1-3)GlcNAc(b1-3)Gal(b1-4)GlcNAc(b1-3)Gal(b1-4)GlcNAc(b1-6)]Man(a1-6)[Gal(b1-3)GlcNAc(b1-3)Gal(b1-4)GlcNAc(b1-3)Gal(b1-4)GlcNAc(b1-2)Man(a1-3)]Man(b1-4)GlcNAc(b1-4)[Fuc(a1-6)]GlcNAc
# How it was run: as §1
# [18] = target: Gal(b1-3)GlcNAc(b1-3)Gal(b1-4)GlcNAc(b1-6)[Gal(b1-3)GlcNAc(b1-3)]Gal(b1-4)Glc
# How it was run: as §1
# [19] = target: Gal(b1-3)[Fuc(a1-4)]GlcNAc
# How it was run: as §1
# [20] = target: Gal(b1-4)GlcNAc(b1-2)Man(a1-3)[Gal(b1-4)GlcNAc(b1-2)Man(a1-6)][Gal(b1-4)GlcNAc(b1-4)]Man(b1-4)GlcNAc(b1-4)[Fuc(a1-6)]GlcNAc
# How it was run: as §1
# [21] = target: Gal(b1-4)GlcNAc(b1-2)Man(a1-3)[GlcNAc(b1-4)][Gal(b1-4)GlcNAc(b1-2)Man(a1-6)]Man(b1-4)GlcNAc(b1-4)GlcNAc
# How it was run: as §1
# [22] = target: Gal(b1-4)GlcNAc(b1-2)Man(a1-6)[GlcNAc(b1-2)Man(a1-3)]Man(b1-4)GlcNAc(b1-4)GlcNAc
# How it was run: as §1
# [23] = target: Gal(b1-4)GlcNAc(b1-2)Man(a1-6)[Man(a1-3)]Man(b1-4)GlcNAc(b1-4)GlcNAc
# How it was run: as §1
# [24] = target: Gal(b1-4)GlcNAc(b1-2)[Gal(b1-4)GlcNAc(b1-6)]Man(a1-6)[Gal(b1-4)GlcNAc(b1-2)Man(a1-3)]Man(b1-4)GlcNAc(b1-4)[Fuc(a1-6)]GlcNAc
# How it was run: as §1
# [25] = target: Gal(b1-4)GlcNAc(b1-3)Gal(b1-4)GlcNAc(b1-2)[Gal(b1-4)GlcNAc(b1-3)Gal(b1-4)GlcNAc(b1-6)]Man(a1-6)[Gal(b1-4)GlcNAc(b1-3)Gal(b1-4)GlcNAc(b1-2)Man(a1-3)]Man(b1-4)GlcNAc(b1-4)GlcNAc
# How it was run: as §1
# [26] = target: Gal(b1-4)GlcNAc(b1-3)Gal(b1-4)GlcNAc(b1-3)Gal(b1-4)GlcNAc(b1-3)Gal(b1-4)GlcNAc(b1-2)Man(a1-3)[Gal(b1-4)GlcNAc(b1-3)Gal(b1-4)GlcNAc(b1-3)Gal(b1-4)GlcNAc(b1-3)Gal(b1-4)GlcNAc(b1-2)Man(a1-6)]Man(b1-4)GlcNAc(b1-4)[Fuc(a1-6)]GlcNAc
# How it was run: as §1
# [27] = target: Gal(b1-4)GlcNAc(b1-3)Gal(b1-4)GlcNAc(b1-3)Gal(b1-4)GlcNAc(b1-3)Gal(b1-4)GlcNAc(b1-3)Gal(b1-4)GlcNAc(b1-2)Man(a1-3)[Gal(b1-4)GlcNAc(b1-3)Gal(b1-4)GlcNAc(b1-3)Gal(b1-4)GlcNAc(b1-3)Gal(b1-4)GlcNAc(b1-3)Gal(b1-4)GlcNAc(b1-2)Man(a1-6)]Man(b1-4)GlcNAc(b1-4)GlcNAc
# How it was run: as §1
# [28] = target: Gal(b1-4)GlcNAc(b1-3)Gal(b1-4)GlcNAc(b1-3)[Gal(b1-4)GlcNAc(b1-3)Gal(b1-4)GlcNAc(b1-6)]GalNAc
# How it was run: as §1
# [29] = target: Gal(b1-4)GlcNAc(b1-3)[Gal(b1-4)GlcNAc(b1-6)]Gal(b1-4)GlcNAc
# How it was run: as §1
# [30] = target: GalNAc(a1-3)Gal
# How it was run: as §1
# [31] = target: GalNAc(b1-4)GlcNAc
# How it was run: as §1
# [32] = target: Glc(a1-4)Glc(a1-4)Glc(a1-4)Glc
# How it was run: as §1
# [33] = target: GlcNAc(b1-2)[GlcNAc(b1-4)]Man(a1-3)[GlcNAc(b1-4)][GlcNAc(b1-2)[GlcNAc(b1-6)]Man(a1-6)]Man(b1-4)GlcNAc(b1-4)[Fuc(a1-6)]GlcNAc
# How it was run: as §1
# [34] = target: GlcNAc(b1-3)Gal(b1-4)GlcNAc
# How it was run: as §1
# [35] = target: GlcNAc(b1-3)Gal(b1-4)GlcNAc(b1-3)Gal(b1-4)GlcNAc(b1-3)Gal(b1-4)GlcNAc(b1-2)[GlcNAc(b1-3)Gal(b1-4)GlcNAc(b1-3)Gal(b1-4)GlcNAc(b1-3)Gal(b1-4)GlcNAc(b1-6)]Man(a1-6)[GlcNAc(b1-3)Gal(b1-4)GlcNAc(b1-3)Gal(b1-4)GlcNAc(b1-3)Gal(b1-4)GlcNAc(b1-2)Man(a1-3)]Man(b1-4)GlcNAc(b1-4)[Fuc(a1-6)]GlcNAc
# How it was run: as §1
# [36] = target: GlcNAc(b1-3)[GlcNAc(b1-6)]Gal(b1-4)GlcNAc
# How it was run: as §1
# [37] = target: Man(a1-2)Man(a1-2)Man(a1-3)Man
# How it was run: as §1
# [38] = target: Man(a1-2)Man(a1-3)[Man(a1-6)]Man(a1-6)[Man(a1-2)Man(a1-3)]Man(b1-4)GlcNAc(b1-4)GlcNAc
# How it was run: as §1
# [39] = target: Man(a1-6)Man
# How it was run: as §1
# [40] = target: Neu5Ac(a2-3)Gal(b1-3)GalNAc(b1-4)[Neu5Ac(a2-3)]Gal(b1-4)Glc
# How it was run: as §1
# [41] = target: Neu5Ac(a2-3)Gal(b1-3)[Fuc(a1-4)]GlcNAc(b1-3)Gal(b1-3)[Fuc(a1-4)]GlcNAc
# How it was run: as §1
# [42] = target: Neu5Ac(a2-3)Gal(b1-4)Glc
# How it was run: as §1
# [43] = target: Neu5Ac(a2-3)[GalNAc(b1-4)]Gal(b1-4)GlcNAc
# How it was run: as §1
# [44] = target: Neu5Ac(a2-6)Gal(b1-4)Glc
# How it was run: as §1
# [45] = target: Neu5Ac(a2-6)Gal(b1-4)GlcNAc(b1-2)Man(a1-3)[Neu5Ac(a2-6)Gal(b1-4)GlcNAc(b1-2)Man(a1-6)]Man(b1-4)GlcNAc(b1-4)[Fuc(a1-6)]GlcNAc
# How it was run: as §1
# [46] = target: Neu5Ac(a2-6)GlcNAc(b1-4)GlcNAc(b1-4)GlcNAc
# How it was run: as §1
# [47] = target: Neu5Ac(a2-8)Neu5Ac(a2-8)Neu5Ac(a2-3)Gal(b1-4)Glc
# How it was run: as §1
binder,measurement,setting,value
B1,glycan array binding signal (z-score),[1],-0.262
same,glycan array binding signal (z-score),[2],0.123
same,glycan array binding signal (z-score),[3],-0.753
same,glycan array binding signal (z-score),[4],-0.334
same,glycan array binding signal (z-score),[5],-0.176
same,glycan array binding signal (z-score),[6],-0.06
same,glycan array binding signal (z-score),[7],2.8
same,glycan array binding signal (z-score),[8],-0.539
same,glycan array binding signal (z-score),[9],-0.489
same,glycan array binding signal (z-score),[10],14.8
same,glycan array binding signal (z-score),[11],13.6
same,glycan array binding signal (z-score),[12],-0.267
same,glycan array binding signal (z-score),[13],0.692
same,glycan array binding signal (z-score),[14],-0.582
same,glycan array binding signal (z-score),[15],-0.243
same,glycan array binding signal (z-score),[16],-0.258
same,glycan array binding signal (z-score),[17],1.66
same,glycan array binding signal (z-score),[18],-0.326
same,glycan array binding signal (z-score),[19],-0.259
same,glycan array binding signal (z-score),[20],-0.149
same,glycan array binding signal (z-score),[21],0.121
same,glycan array binding signal (z-score),[22],-0.602
same,glycan array binding signal (z-score),[23],3.16
same,glycan array binding signal (z-score),[24],0.921
same,glycan array binding signal (z-score),[25],2.03
same,glycan array binding signal (z-score),[26],2.87
same,glycan array binding signal (z-score),[27],0.78
same,glycan array binding signal (z-score),[28],-0.05
same,glycan array binding signal (z-score),[29],-0.557
same,glycan array binding signal (z-score),[30],-0.696
same,glycan array binding signal (z-score),[31],1.86
same,glycan array binding signal (z-score),[32],-0.045
same,glycan array binding signal (z-score),[33],-0.111
same,glycan array binding signal (z-score),[34],-0.383
same,glycan array binding signal (z-score),[35],1.69
same,glycan array binding signal (z-score),[36],-0.476
same,glycan array binding signal (z-score),[37],0.039
same,glycan array binding signal (z-score),[38],0.06
same,glycan array binding signal (z-score),[39],-0.528
same,glycan array binding signal (z-score),[40],0.065
same,glycan array binding signal (z-score),[41],-0.347
same,glycan array binding signal (z-score),[42],2.35
same,glycan array binding signal (z-score),[43],-0.222
same,glycan array binding signal (z-score),[44],-0.543
same,glycan array binding signal (z-score),[45],0.041
same,glycan array binding signal (z-score),[46],1.95
same,glycan array binding signal (z-score),[47],-0.34
